According to PubChem BioAssay:
Records with an inconclusive call do not appear. Activity calls are given as the source filed them.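 How the source made its calls, unless noted: active means cell viability at or below a set limit in both duplicate runs, the limit being the all-compound median minus 4 SD (cut at about 23% in these data, passing the limit was not always enough); inconclusive means no clear call, values can overlap the other calls; inactive means the rest.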

Assays:
[1] = reducers of endogenous Her2 protein level, primary screen, SKBR3 breast tumor cells, AlphaScreen, ATP viability (AID 461;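 active means Her2 level under about 52% in both replicate screens, with viability over 70% of control, limit read from the data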;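 on Her2 level: lower value means less Her2 protein in the cells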;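 on viability: percent of carrier control wells set as 100% viability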); details: 18-24 h, measured here: SKBR3 viability, ATP luminescence, at 10 µM
[2] = target: Receptor tyrosine-protein kinase erbB-2 (Homo sapiens) (UniProt P04626); test: as above; details: 18-24 h, at 10 µM, stronger effect = lower value
[3] = SK-BR-3 cell growth inhibitors, pilot screen, 24 h, human (AID 572;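 active means viability at or below 10% of carrier control in both of two separate runs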;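 further: compound exposure lasted between 18 and 24 h rather than exactly 24 h; 100% = carrier-treated control wells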); details: SK-BR-3 viability, CellTiter-Glo luminescence, at 10 µM, stronger effect = lower value
[4] = HUVEC growth inhibition – cell-based, human, primary screen (AID 575;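 active means viability at or below 30% in both replicate assays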;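 further: 100% = median of untreated cell wells with 0.1% DMSO on each plate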); details: HUVEC proliferation, CellTiter-Glo luminescence, 72 h; at 10 µM; stronger effect = lower value
[5] = growth inhibitors of H69AR lung tumor, primary screen, human, duplicate replicates (AID 580;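 active means viability at or under a set limit in both replicates, limit being median viability minus 3 SD, cut at about 48% in these data, passing the limit was not always enough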;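 further: 100% = mean luminescence of untreated wells and 0% = no signal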); details: H69AR lung tumor cells viability, ATP luminescence, 72 h; at 10 µM; stronger effect = lower value
[6] = reversal of MRP1-mediated doxorubicin resistance, pilot screen, H69AR cells, doxorubicin co-treatment (AID 601;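 active means viability loss from added drug above about 55%, and viability with drug at most 40%, in both replicates, limit read from the data, passing the limit was not always enough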); details: CellTiter-Glo, 72 h, at 10 µM; for differential viability (reversal): stronger effect = higher value
[7] = 384-well plate pilot, post-Golgi transport modulator project, inhibition of yeast transport mutant growth (AID 636; in the data active means inhibition above about 31%); details: absorbance 615 nm, about 18 h, stronger effect = higher value
[8] = growth suppression of yeast trafficking mutant, preliminary HTS, modulators of trafficking downstream of Golgi apparatus project, 1536-format plate, OD 615 nm (AID 637; in the data active means inhibition above about 30%); details: yeast transport mutant growth, absorbance 615 nm, 18 h; stronger effect = higher value
[9] = OD615 S. cerevisiae growth inhibition, permissive medium, pilot counter-assay, permissive growth control for S. cerevisiae lifespan shortening project (AID 705;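 active means growth inhibition above 25% in both replicates, a cutoff set 3 SD above the mean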); details: OD615, 24 h, at 10 µM, stronger effect = higher value
[10] = Restrictive medium S. cerevisiae growth inhibition, OD615, pilot screen of yeast lifespan reduction project, restrictive growth control (AID 706;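 active means growth inhibition above a set limit, 3 SD over mean compound inhibition, in both replicates, cut at about 43% in these data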;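 further: modified DeaD lifespan yeast strain shifted to restrictive glucose medium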); details: OD615, 48 h, at 10 µM, stronger effect = higher value
[11] = viability gain of MRP-1-high H69AR cells under doxorubicin, pilot screen, MRP-1 activator project, CellTiter-Glo, duplicate (AID 807;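 active means viability increase at or above a cutoff of the median across tested compounds plus 3 SD, cut at about 8.5% in these data, passing the limit was not always enough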;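 further: compound pretreatment 18-22 h then 72 h combined with doxorubicin; 0% = doxorubicin alone and 100% = vehicle without doxorubicin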); details: H69AR viability with doxorubicin, CellTiter-Glo luminescence; at 10 µM; stronger effect = higher value
[12] = growth suppression of beta-catenin knockout HCT116, pilot screen, human colon tumor cells (AID 823); details: CellTiter-Glo, 60 h, at 10 µM, stronger effect = lower value;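 further: 0% = wells killed by 20 µM Hyamine and 100% = untreated DMSO cell wells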
[13] = growth suppression of PTEN-deleted HCT116, pilot screen, cell-based, HCT116 clonal line, CellTiter-Glo (AID 824;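 active means viability at or below 27.92% in each of two runs, the all-compound median minus 4 SD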;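 further: 0% = 20 µM Hyamine control and 100% = vehicle cell control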); details: 60 h, at 10 µM, stronger effect = lower value
[14] = inhibitors of the yeast RAM network, pilot screen, dse1pr::URA3 reporter, 5-FOA selection (AID 869;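 active means inhibition over a set limit, the all-compound mean plus 3 SD, in both replicate runs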;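 further: 0% = DMSO wells with no growth and 100% = 10 µM 1-NA-PP1 with full growth; RAM network block rescues cells from 5-FOA so hits raise OD615 growth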); details: S. cerevisiae dse1pr::URA3 5-FOA growth, OD615, 2 d; at 10 µM; stronger effect = higher value; strain carries analog-sensitive mutant Cbk1 kinase
[15] = RAM signaling pathway blockade in yeast – S. cerevisiae, Pdr1DBD-CYC8 efflux-inhibited sensitized strain, primary screen (AID 1298;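 active means RAM network inhibition above 8.4% in each of two replicates, 3 SD over the compound average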;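 further: 0% = DMSO untreated cells without growth and 100% = 10 µM 1-NA-PP1 full growth; higher means more yeast growth rescued from 5-FOA killing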); details: S. cerevisiae cbk1-as DSE1-URA3 strain, 5-FOA growth OD615, 2 d; at 50 µM; stronger effect = higher value
[16] = H69AR cells + 2 uM doxorubicin, measured here: viability with 2 uM doxorubicin, stronger effect = lower value
[17] = H69AR cells, compound alone cytotoxicity

Sequence of Receptor tyrosine-protein kinase erbB-2 (Homo sapiens) (P04626 whole entry, looked up): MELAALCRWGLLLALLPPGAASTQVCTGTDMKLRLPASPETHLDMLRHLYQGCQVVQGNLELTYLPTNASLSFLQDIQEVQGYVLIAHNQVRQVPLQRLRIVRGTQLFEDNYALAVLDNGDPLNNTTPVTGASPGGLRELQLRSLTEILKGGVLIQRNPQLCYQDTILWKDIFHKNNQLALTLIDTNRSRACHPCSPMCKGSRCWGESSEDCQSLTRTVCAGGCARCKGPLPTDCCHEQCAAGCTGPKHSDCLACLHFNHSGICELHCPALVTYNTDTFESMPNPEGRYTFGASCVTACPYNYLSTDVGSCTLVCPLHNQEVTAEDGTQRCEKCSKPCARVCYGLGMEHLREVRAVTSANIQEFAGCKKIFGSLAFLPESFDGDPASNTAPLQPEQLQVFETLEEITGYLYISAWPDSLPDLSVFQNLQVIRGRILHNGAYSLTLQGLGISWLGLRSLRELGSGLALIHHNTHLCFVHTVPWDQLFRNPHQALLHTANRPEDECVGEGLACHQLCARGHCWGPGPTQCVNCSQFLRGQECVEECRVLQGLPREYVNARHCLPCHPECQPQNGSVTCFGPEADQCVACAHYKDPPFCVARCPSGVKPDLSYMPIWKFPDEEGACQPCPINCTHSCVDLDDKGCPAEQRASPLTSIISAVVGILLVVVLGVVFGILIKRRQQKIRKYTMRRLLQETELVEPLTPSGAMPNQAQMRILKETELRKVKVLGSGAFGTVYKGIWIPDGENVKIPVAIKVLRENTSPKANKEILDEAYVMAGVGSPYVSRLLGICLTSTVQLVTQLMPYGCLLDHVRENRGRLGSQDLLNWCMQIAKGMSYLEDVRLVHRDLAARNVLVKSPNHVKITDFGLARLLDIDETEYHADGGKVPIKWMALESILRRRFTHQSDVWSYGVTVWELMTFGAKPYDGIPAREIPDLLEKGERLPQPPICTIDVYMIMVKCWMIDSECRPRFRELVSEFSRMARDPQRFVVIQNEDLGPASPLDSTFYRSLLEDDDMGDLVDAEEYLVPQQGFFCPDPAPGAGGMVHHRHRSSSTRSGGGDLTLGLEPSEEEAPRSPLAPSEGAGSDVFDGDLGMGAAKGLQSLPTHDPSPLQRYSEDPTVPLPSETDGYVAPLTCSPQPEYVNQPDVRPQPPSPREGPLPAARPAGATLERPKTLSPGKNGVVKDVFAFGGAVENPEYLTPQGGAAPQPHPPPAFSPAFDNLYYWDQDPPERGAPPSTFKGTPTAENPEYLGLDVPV

CCOC(=O)N1CCN(Cc2nc3c(c(=O)n(C)c(=O)n3C)n2Cc2ccc(F)cc2)CC1
86.5%: viability [1]
72.6%: viability [6, 17]
72.8%: viability [6, 16]
inactive: Her2 level [2] 101% | viability [3] 86.5% | viability [4] 92.9% | viability [5] 72.6% | differential viability (reversal) ([6]; H69AR cells + 2 uM doxorubicin) -0.205% | inhibition [7] -4.27% | inhibition [8] 3.67% | growth inhibition [9] -5.48% | growth inhibition [10] 5.73% | viability increase [11] -3.14% | viability [12] 93.3% | viability [13] 81.7% | inhibition [14] 0.44% | RAM network inhibition [15] 0.36%

O=C(OCC(=O)c1ccc[nH]1)c1ccc(S(=O)(=O)N2CCCCC2)cc1
inactive: Her2 level [2] 98% | viability [3] 94% | viability [4] 90.9% | viability [5] 97.8% | differential viability (reversal) ([6]; H69AR cells + 2 uM doxorubicin) 16.8% | inhibition [7] -3.64% | inhibition [8] -6.17% | growth inhibition [9] -15.2% | growth inhibition [10] -4.03% | viability increase [11] -0.59% | viability [12] 99.8% | inhibition [14] 3.25% | RAM network inhibition [15] 3.17%
81%: viability [6, 16]
94%: viability [1]
97.8%: viability [6, 17]

COc1cccc(/C=N/n2cnnc2)c1OCc1ccccc1
97.8%: viability [6, 17]
90.8%: viability [6, 16]
98%: viability [1]
inactive: Her2 level [2] 104% | viability [3] 98% | viability [4] 93.2% | viability [5] 97.8% | differential viability (reversal) ([6]; H69AR cells + 2 uM doxorubicin) 7.02% | inhibition [7] 0% | inhibition [8] -0.16% | growth inhibition [9] -14.7% | growth inhibition [10] -17% | viability increase [11] -0.6% | viability [12] 107% | viability [13] 98.9% | inhibition [14] 0.69% | RAM network inhibition [15] -1.19%

COc1cccc(NC(=O)c2ccco2)c1
87.2%: viability [6, 16]
94.9%: viability [6, 17]
inactive: Her2 level [2] 116% | viability [3] 99% | viability [4] 94.5% | viability [5] 94.9% | differential viability (reversal) ([6]; H69AR cells + 2 uM doxorubicin) 7.72% | inhibition [7] -3.38% | inhibition [8] -4.33% | growth inhibition [9] -0.175% | growth inhibition [10] 6.41% | viability increase [11] -4.31% | viability [12] 107% | viability [13] 98.7% | inhibition [14] 0.235% | RAM network inhibition [15] -0.82%
99%: viability [1]

CCN(CC)CCCN1C(=O)C(O)=C(C(=O)c2ccco2)C1c1ccc(C)o1 (stereo unspecified)
85.4%: viability [6, 17]
102%: viability [1]
inactive: Her2 level [2] 93.5% | viability [3] 102% | viability [4] 102% | viability [5] 85.4% | differential viability (reversal) ([6]; H69AR cells + 2 uM doxorubicin) -0.59% | inhibition [7] -6.89% | inhibition [8] 7.94% | growth inhibition [9] -11.8% | growth inhibition [10] 14.4% | viability increase [11] -4.15% | viability [12] 97.4% | inhibition [14] 0.395% | RAM network inhibition [15] 3.48%
86%: viability [6, 16]

CCOCCCNC(=O)C(c1ccccc1)N(Cc1ccc2c(c1)OCO2)C(=O)CNC(C)=O (stereo unspecified)
102%: viability [6, 16]
100%: viability [1]
105%: viability [6, 17]
inactive: Her2 level [2] 108% | viability [3] 100% | viability [4] 97.7% | viability [5] 105% | differential viability (reversal) ([6]; H69AR cells + 2 uM doxorubicin) 2.97% | inhibition [7] -6.3% | inhibition [8] 1.59% | growth inhibition [9] 3.28% | growth inhibition [10] -2.68% | viability increase [11] -3.36% | viability [12] 98.6% | inhibition [14] 0.43% | RAM network inhibition [15] 1.52%

O=C(Nc1ccc2c(c1)OCCO2)c1cnc2n(c1=O)CCS2
85.5%: viability [1]
79.4%: viability [6, 17]
inactive: Her2 level [2] 80.5% | viability [3] 85.5% | viability [4] 105% | viability [5] 79.4% | differential viability (reversal) ([6]; H69AR cells + 2 uM doxorubicin) 0.765% | inhibition [7] 0.93% | inhibition [8] -2.95% | growth inhibition [9] -17.9% | growth inhibition [10] 2.96% | viability increase [11] 3.01% | viability [12] 106% | viability [13] 104% | inhibition [14] 1.6% | RAM network inhibition [15] 4.19%
78.7%: viability [6, 16]
